{"source": "PubChem BioAssay AID602229", "about": "(The Scripps Research Institute Molecular Screening Center, 2012)", "note": "The whole screen tested about 360,000 compounds, of which about 1,300 (0.36%) were called active. This excerpt belongs to a sample that is enriched for actives. Unmarked numbers belong to inactive results.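 The calls were made as follows: active = inhibition above the mean of all tested compounds plus 3 SD (cut at about 70% in these data); inactive = the rest.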", "data": [{"molecular_target": "Photoreceptor-specific nuclear receptor (Homo sapiens) (UniProt Q9Y5X4)", "sequence (Q9Y5X4 whole entry, looked up, the tested form may be a part)": "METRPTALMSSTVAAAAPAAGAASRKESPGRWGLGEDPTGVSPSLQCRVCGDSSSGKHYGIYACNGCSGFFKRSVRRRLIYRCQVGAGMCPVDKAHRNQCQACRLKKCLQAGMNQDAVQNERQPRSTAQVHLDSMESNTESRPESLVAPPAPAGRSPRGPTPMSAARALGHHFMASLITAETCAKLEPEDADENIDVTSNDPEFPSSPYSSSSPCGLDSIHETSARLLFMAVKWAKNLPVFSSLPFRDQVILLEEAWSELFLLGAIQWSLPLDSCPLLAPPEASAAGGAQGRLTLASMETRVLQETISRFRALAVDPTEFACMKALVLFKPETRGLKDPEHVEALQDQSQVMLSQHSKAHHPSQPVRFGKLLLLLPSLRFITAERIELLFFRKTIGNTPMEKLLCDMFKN", "assay": "NCOR release from NR2E3 in cells – cell-based, luminescence, CHO-S, Gal4-NCOR/VP16-NR2E3, primary screen (AID 602229);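 also: 0% = DMSO with NR2E3 transfected cells and 100% = cells lacking NR2E3 construct; higher means lower luciferase signal from less NR2E3 corepressor binding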", "conditions": "CHO-S Gal4-NCOR/VP16-NR2E3 two-hybrid, luciferase; at 3.98 µM; active compounds read high", "values": [{"smiles": "Nc1nc(-c2sc3nc4c(cc3c2N)CCCC4)nc(N2CCOCC2)n1", "inhibition of corepressor binding": "-56.6%"}, {"smiles": "CCCC(=O)N1CCC1(C)C(=O)Nc1ccc(-n2cncn2)cc1", "note": "(stereo unspecified)", "inhibition of corepressor binding": "1.35%"}, {"smiles": "O=C(NC(Nc1nc2ccc([N+](=O)[O-])cc2s1)(C(F)(F)F)C(F)(F)F)c1ccccc1", "inhibition of corepressor binding": "102% (active)"}, {"smiles": "Cc1ccc(S(=O)(=O)N2CCN(C(=O)Cc3sc(C)nc3-c3ccc(F)cc3)CC2)c(C)c1", "inhibition of corepressor binding": "-15.2%"}, {"smiles": "O=C(Nc1ccc(Br)cc1)c1cc(S(=O)(=O)Nc2ccccn2)ccc1Cl", "inhibition of corepressor binding": "0.47%"}, {"smiles": "CC1(C(=O)NS(=O)(=O)c2ccc(Cl)cc2)CCN1C(=O)CC1CCCC1", "note": "(stereo unspecified)", "inhibition of corepressor binding": "9.74%"}, {"smiles": "COc1cnc(-c2ccccn2)nc1Oc1ccc(C(C)(C)C)cc1", "inhibition of corepressor binding": "103% (active)"}, {"smiles": "Cc1cc2oc(=O)cc(CN(C)Cc3ccc(OC(F)F)cc3)c2cc1Cl", "inhibition of corepressor binding": "-26%"}, {"smiles": "CC1(C)OC(=O)C2=C(CC(c3ccccc3)OC2CCc2ccccc2)O1", "note": "(stereo unspecified)", "inhibition of corepressor binding": "-2.84%"}, {"smiles": "S=C(NN=Cc1ccccn1)Nc1ccccn1", "inhibition of corepressor binding": "52.5%"}, {"smiles": "CCN(C(=O)CSc1nnnn1-c1ccc(OC)cc1)C1CCS(=O)(=O)C1", "note": "(stereo unspecified)", "inhibition of corepressor binding": "-16.1%"}, {"smiles": "COc1cccc(N(CC(=O)NC2CCCC2)C(=O)CCCC(=O)Nc2ccccn2)c1", "inhibition of corepressor binding": "-5.7%"}, {"smiles": "COC(=O)c1sccc1NC(=O)CSc1ccccc1NS(=O)(=O)c1cc(Cl)ccc1Cl", "inhibition of corepressor binding": "89.8% (active)"}, {"smiles": "Cc1ccc(NC(=S)N(CCN(C)C)Cc2cccs2)cc1C", "inhibition of corepressor binding": "-15.7%"}, {"smiles": "COc1ccccc1-c1nn(Cc2ccccc2)cc1C(=O)N1CCN(c2ncccn2)CC1", "inhibition of corepressor binding": "-28.8%"}, {"smiles": "CCOC(=O)N1CCN(S(=O)(=O)c2cc(Br)cc3c2N(C(=O)C2CC2)CC3)CC1", "inhibition of corepressor binding": "-15.4%"}, {"smiles": "COc1ccc(F)cc1S(=O)(=O)N1CCCCC1", "inhibition of corepressor binding": "4.16%"}, {"smiles": "N#Cc1ccc(COC(=O)Cn2nnc(-c3ccccc3)n2)cc1", "inhibition of corepressor binding": "19.6%"}, {"smiles": "O=C(Nc1ccccn1)C1CCN(S(=O)(=O)c2ccc3c(c2)OCCO3)CC1", "inhibition of corepressor binding": "-51.8%"}, {"smiles": "COc1cccc(CNC(=O)CCN2C(=S)NC(C)(C)CC2C)c1", "note": "(stereo unspecified)", "inhibition of corepressor binding": "9.24%"}, {"smiles": "COc1ccc(CNc2ncnc3ccccc23)cc1", "inhibition of corepressor binding": "96.1% (active)"}, {"smiles": "O=C(C1CCCO1)N(Cc1ccccc1)c1ccccc1", "note": "(stereo unspecified)", "inhibition of corepressor binding": "-3.43%"}, {"smiles": "COc1ccc(-c2ccc(C(=O)NC(C)C)c3occc23)c(C)c1", "inhibition of corepressor binding": "15.3%"}, {"smiles": "CCCCn1nnnc1C(c1ccccc1)N1CCN(c2ccccc2OC)CC1", "note": "(stereo unspecified)", "inhibition of corepressor binding": "-15.1%"}, {"smiles": "COc1ccc(C(=O)NC2CC(C)(C)Cc3c2cnn3-c2ccccc2)c(OC)c1", "note": "(stereo unspecified)", "inhibition of corepressor binding": "-23.7%"}, {"smiles": "COc1ccc(S(=O)(=O)n2nc(C)c(S(=O)(=O)N3CCOCC3)c2C)cc1", "inhibition of corepressor binding": "-29.6%"}, {"smiles": "CC1=C(C(=O)Nc2ccccc2)C(c2cccs2)C(C#N)=C(SCC#N)N1", "note": "(stereo unspecified)", "inhibition of corepressor binding": "-12.8%"}, {"smiles": "CCOCc1c(C(=O)N2CCN(Cc3ccc(Br)s3)CC2)oc2ccccc12", "inhibition of corepressor binding": "-14.4%"}, {"smiles": "CCOCCCNC(=O)C(=O)NCCCOCC", "inhibition of corepressor binding": "8.99%"}, {"smiles": "COC(=O)[C@]1(S(=O)(=O)c2ccccc2)C[C@@H]2ON=C(c3ccc(OC)cc3)[C@@H]2C1", "inhibition of corepressor binding": "-7.87%"}, {"smiles": "COC(=O)c1ccc(C(=O)NC2CC(C)(C)Cc3c2cnn3-c2ccc(F)cc2)nc1", "note": "(stereo unspecified)", "inhibition of corepressor binding": "-87.5%"}, {"smiles": "O=C(CN1C(=O)CCS(=O)(=O)c2ccccc21)NCc1ccc(F)cc1", "inhibition of corepressor binding": "-8.57%"}, {"smiles": "CN(C)c1ccc(NC(=S)N(CCc2ccccc2)C2CC(=O)N(c3c(Cl)cccc3Cl)C2=O)cc1", "note": "(stereo unspecified)", "inhibition of corepressor binding": "0.55%"}, {"smiles": "Cc1ccc(S(=O)(=O)Nc2ccc3ncccc3c2)cc1", "inhibition of corepressor binding": "74.2% (active)"}, {"smiles": "Cc1cc2ccccn2c1C(=O)c1cccc(S(=O)(=O)N2CCOCC2)c1", "inhibition of corepressor binding": "2.82%"}, {"smiles": "Cc1nc(CNS(=O)(=O)c2ccc(Oc3ccccc3)cc2)cs1", "inhibition of corepressor binding": "92.4% (active)"}, {"smiles": "CC(=O)c1ccc(NC(=O)C2CCCN2S(=O)(=O)c2cccs2)cc1", "note": "(stereo unspecified)", "inhibition of corepressor binding": "-7.87%"}, {"smiles": "CC(=O)Nc1ccc(S(=O)(=O)NCC(=O)OCc2cc(=O)oc3ccc4ccccc4c23)cc1", "inhibition of corepressor binding": "-8.3%"}, {"smiles": "CCCc1cc(=O)[nH]c(SCC(=O)c2c(N)n(CC(C)C)c(=O)n(C)c2=O)n1", "inhibition of corepressor binding": "5.16%"}, {"smiles": "CC(C)(C)Nc1nc(-c2ccccn2)nc2ccccc12", "inhibition of corepressor binding": "98.8% (active)"}, {"smiles": "C=CCn1c(C23CC4CC(CC(C4)C2)C3)n[nH]c1=S", "inhibition of corepressor binding": "-1.8%"}, {"smiles": "CCOC(=O)c1sc(C)c2c1NC(C)(c1cccc3ccccc13)NC2=O", "note": "(stereo unspecified)", "inhibition of corepressor binding": "-1.53%"}, {"smiles": "O=C(OC12CC3CC(CC(C3)C1)C2)c1ccc(NCc2cc(O)ccc2O)cc1", "inhibition of corepressor binding": "91.5% (active)"}, {"smiles": "COc1ccccc1CNC(=O)CNC(=O)c1cn(-c2ccccc2OC)c(=O)c2ccccc12", "inhibition of corepressor binding": "6.65%"}, {"smiles": "Cc1noc(C)c1S(=O)(=O)Nc1cc(C(F)(F)F)ccc1N1CCOCC1", "inhibition of corepressor binding": "4.86%"}, {"smiles": "C=CCn1c(SCC(=O)c2ccc(Br)cc2)nnc1C(C)NC(=O)Cc1ccc(OC)cc1", "note": "(stereo unspecified)", "inhibition of corepressor binding": "22.7%"}]}]}
